A number with no mark means an inactive call. The source made the active and inactive calls. Cut-off read from the data, not from the text of the source: active = inhibition above about 25%; inactive = the rest.
Experiment: repression of VP16-driven luciferase reporter – cell-based, luminescence, high throughput, counter-screen for SRC1 inhibitor project (AID 588824)
Conditions: cell-based VP16 transactivation luciferase luminescence; at 3.6 µM; hits give high values

| SMILES | inhibition |
| --- | --- |
| CCN1CCN(c2ccc(S(=O)(=O)N3CCOCC3)cc2NC(=O)c2cc(Cl)nc3ccccc23)CC1 | 1.55% |
| Cc1cc(C(=O)OCC(=O)N2CC(C)OC(C)C2)c(C)n1-c1ccccc1 (stereo not given) | -1.93% |
| O=C(Nc1cc(Cl)ccc1N1CCOCC1)c1ccco1 | -5.91% |
| O=C(Nc1nc(-c2ccccn2)cs1)c1cccc(-n2cnnn2)c1 | 7.13% |
| CCOC(=O)C1CCN(S(=O)(=O)c2ccc3c(c2)CC(C)N3C(=O)C2CC2)CC1 (stereo not given) | 3.71% |
| CC(=O)NC(c1cccs1)c1cc(F)c2cccnc2c1O (stereo not given) | 15.3% |
| CN(CC(=O)Nc1ccc(Cl)c(C(F)(F)F)c1)C(=O)C1CC(=O)N(c2ccc3c(c2)OCCO3)C1 (stereo not given) | 14% |
| CN(C(=O)COC(=O)c1ccc2[nH]c3c(c2c1)CCCC3)C1CCS(=O)(=O)C1 (stereo not given) | -0.75% |
| CCOC(=O)c1c(NC(=O)c2c(-c3ccccc3)noc2C)sc(C)c1-c1ccccc1 | 78.2% (active) |
| CCN(CC(=O)Nc1c(F)cccc1F)C(=O)/C=C/c1ccc(S(=O)(=O)N2CCCCCC2)cc1 | 6.23% |
| Cc1ccc(OCCN2CCN(C(=O)CCC(=O)Nc3nnc(CC(C)C)s3)CC2)cc1 | 11.8% |
| O=C1NC[C@H](c2ccccc2)OC(=O)[C@@H](Cc2ccc(F)cc2)C/C=C\C[C@H]1CC(=O)N(CCO)Cc1ccccc1 | -0.29% |
| Cn1c(=O)c2[nH]c(COc3ccc(C(C)(C)C)cc3)nc2n(C)c1=O | 18.8% |
| Cc1cccc(Oc2ncnc(N)c2[N+](=O)[O-])c1C | 5.89% |
| CCc1nc2c(OCc3c(C)noc3C)cccn2c1N(C=O)Cc1ccccc1 | -5.1% |
| CC[n+]1c(/C=C/Nc2ccccc2)oc2ccccc21 | 28.5% (active) |
| CCOC(=O)N1CCC(N(CCN(C)C)C(=S)Nc2ccccc2OCC)CC1 | 4.03% |
| CCOc1cc(C(=S)N2CCCCC2)ccc1OCC(=O)NCc1ccccc1 | -12.5% |
| CCCc1cc(-c2ccc(O)c(OCC)c2)c(C#N)c(N)n1 | -2.24% |
| O=C(NNC(=O)c1ccccc1O)c1ccc(Cl)c(S(=O)(=O)N2CCc3ccccc32)c1 | 14.9% |

| SMILES | inhibition |
| --- | --- |
| COc1cc(/C=N/NC(=O)NC23CC4CC(CC(C4)C2)C3)ccc1OCC(N)=O | -17.2% |
| O=[N+]([O-])c1ccc(C[n+]2cccc3c4ccccc4ccc32)cc1 | 34.3% (active) |
| COc1ccc(CCN(C)C(=O)CSc2nnc(C3CC3)n2N)cc1OC | 12.5% |
| CCOc1ccc(CCN2C(=S)N([C@@H](CC(C)C)CN3CCC[C@@H]3CN3C(=S)NC[C@@H]3CC(C)C)C[C@@H]2CC(C)C)cc1 | 5.15% |
| Cc1[nH]nc2ncc(C(=O)c3cc(F)ccc3O)cc12 | 16.1% |
| CCOc1ccc(NC(=O)CN(C)C(=O)C2CCN(c3ncnc4sc(C)c(C)c34)CC2)cc1OCC | 3.14% |
| COc1ccc(-c2cc(C(=O)NCCCN3CCOCC3)c3ccccc3n2)cc1OC | -2.84% |
| COc1ccc(CN2CCN(C(=O)c3cc(-c4cccnc4)nc4ccc(Cl)cc34)CC2)c(OC)c1OC | -6.25% |
| COc1cc(NC(=O)c2cccc3c(-c4cccnc4)coc23)cc(OC)c1OC | 28.3% (active) |
| Cn1c(N)c(C(=O)CSc2nn(-c3ccccc3)c(=S)s2)c(=O)n(C)c1=O | 17.7% |
| Cc1nc(N=C(N)N)nc2ccccc12 | -11.1% |
| C/C(=N\N=C1\NC(=O)C(CC(=O)O)S1)c1ccccn1 (stereo not given) | -8.7% |
| O=S(=O)(NCC1CN(S(=O)(=O)c2c(F)cccc2F)C1)c1ccc2c(c1)OCCO2 | 17.9% |
| CCOC(=O)N1CCN(C2=Nc3cccc4cccc2c34)CC1 | -0.04% |
| CC(C)(C)c1ccc(CC(=O)N2CCC2(C)C(=O)Nc2ccc(F)cc2F)cc1 (stereo not given) | 14.4% |
| COc1ccc(C(=O)NNC(=O)C(=O)N2CCCCC2)cc1OC | -0.82% |
| CCCCc1ccc(NC(=O)Nc2c(C)n(C)n(-c3ccccc3)c2=O)cc1 | 7.24% |
| COc1ccc(CNC(=O)C(c2ccc(C)cc2)N(Cc2cccs2)C(=O)c2ccc3c(c2)OCCO3)cc1 (stereo not given) | -1.62% |
| Cn1c2ccccc2c(=O)c2ccc(C#CC3(O)CCCCC3)cc21 | -43.1% |
| O=C(Nc1ccncc1)c1cccc(S(=O)(=O)N2CCc3ccccc32)c1 | 27.9% (active) |
